STAT3 inh-1: IL-6 driven STAT3 reporter inhibitors, primary screen, U3A cells, luciferase, luminescence, MLSCN library; AID 862, 2007; IL-6 STAT3-luciferase reporter; host cell line lacks STAT1; inhibition, % at 5.5 µM; hit rate 0.89% among 190,000;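 active = inhibition above the mean inhibition across all screened compounds plus 3 SD, cut at about 44% in these data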
C8 TRAIL sens: viability loss with TRAIL in NB7+C8 cells, primary screen, TRAIL sensitizer project, cell-based, ATPlite luminescence | inhibition (viability loss, TRAIL sensitization), % at 10 µM | hit rate 1% among 360,000 | AID 624354, 2012;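 active = compounds causing at least 50% loss of cell viability in the single-dose screen, relative to plate controls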
PPC-1+TRAIL kill: compounds killing PPC-1 cancer cells with TRAIL present, primary screen, TRAIL potentiator project, ATPLite luminescence, uHTS; cell killing (% activity), % at 4 µM or 5 µM; hit rate 0.41% among 220,000; PPC-1 cells + TRAIL, ATPLite viability luminescence; AID 1443, 2008;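 active = cell killing above 50% in the first pass at 4 µM, then a duplicate retest at 5 µM averaging 50% or more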
Platelet DG rel: inhibitors of platelet dense granule secretion, primary screen, cell-based, MLPCN, human platelets; human platelet-rich plasma, SFLLRN dense granule ATP release, luminescence; inhibition, %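 (compounds screened at 7.5 µM in platelet-rich plasma)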; hit rate 0.22% among 300,000; AID 1663, 2009;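 active = mean replicate score, as percent of positive control, at or above 50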
STAT1 blocker: STAT1 signaling inhibitors, primary screen, cell-based, HTS, luciferase reporter. NIH 3T3 STAT1-luciferase reporter, IFN-gamma, luminescence. inhibition, % at 5.5 µM. hit rate 0.35% among 200,000;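 active = inhibition above a set limit, the mean inhibition across all tested compounds plus 3 SD, cut at about 34% in these data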
STAT3 inh-2: STAT3 reporter inhibitors, retest of hits, confirmation, U3A cells, luciferase, luminescence | shares compounds with STAT3 inh-1 | IL-6 STAT3 luciferase reporter; cell line lacks STAT1 | inhibition, % at 5.7 µM | hit rate 45% among 1,200 | AID 1265, 2008;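 active = inhibition above the hit cutoff computed for the primary STAT3 screen, cut at about 44% in these data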
NFkB inh 2: NF-kB reporter inhibitors in human cells, confirmation, counter-screen for STAT3 inhibitor project, cell-based, HEK293T, luciferase, TNF-alpha stimulus; shares compounds with STAT3 inh-1; TNF-alpha induced; inhibition, % at 5.7 µM; hit rate 36% among 1,200; AID 1308, 2008;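 active = inhibition above the mean of solvent-only control wells plus 3 SD, cutoff set per campaign, cut at about 13% in these data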
STAT1 inh STAT3c: STAT1 reporter inhibitors, IFN-gamma induced, confirmation, counter-screen for STAT3 inhibitor project, cell-based, NIH 3T3, luciferase luminescence; shares compounds with STAT3 inh-1; NIH 3T3 STAT1-luciferase reporter; inhibition, % at 5.7 µM; hit rate 27% among 1,200; AID 1317, 2008;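 active = inhibition above the mean plus 3 SD of solvent-only control wells, limit set per screening run, cut at about 16% in these data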
Each line names hits and unclear results; the compound was inactive in the other large screens (follow-up assays come after a bar, where shown). A selection: hits, their analogues and other compounds. The true share with any hit is near 1.6%.

Cc1ccc(C)c(NS(=O)(=O)c2cc(C(=O)N3CCc4ccccc4C3)ccc2Cl)c1	none
CC(C)[C@H](NC(=O)[C@@H]1Cc2c([nH]c3ccccc23)C2c3ccccc3C(=O)N21)C(=O)N1CCC[C@H]1C(=O)O (some centres undefined)	none (no result: STAT3 inh-1, PPC-1+TRAIL kill, Platelet DG rel, STAT1 blocker)
COc1ccc(-c2nn(C)c(=O)c3ccccc23)cc1NC(=O)COc1ccc(C)cc1	STAT3 inh-1 65 | STAT3 inh-2 49 | NFkB inh 2 inactive | STAT1 inh STAT3c inactive
CC(=O)Nc1ccc(SC[C@H](Cc2ccccc2)N2CC[C@@H](C(C)(C)C)CCC2=O)cc1	none (no result: STAT3 inh-1, PPC-1+TRAIL kill, Platelet DG rel, STAT1 blocker)
FC(F)(F)c1ccc(N2CCN(c3cc(-c4ccccc4)nc4ncnn34)CC2)nc1	STAT3 inh-1 48 | STAT3 inh-2 46 | NFkB inh 2 15 | STAT1 inh STAT3c 27
CCCOc1ccc(CSc2nc3ccccc3[nH]2)cc1	STAT3 inh-1 59, C8 TRAIL sens 53 | STAT3 inh-2 48 | NFkB inh 2 inactive | STAT1 inh STAT3c inactive
Cc1cc(C)c2cc(C#N)c(NCCNC(=O)c3ccncc3)nc2c1	none (no result: STAT3 inh-1, PPC-1+TRAIL kill, Platelet DG rel, STAT1 blocker)
COc1cccc2c(N/N=C/c3ccccc3)cc(C)nc12	none (no result: STAT3 inh-1, PPC-1+TRAIL kill, STAT1 blocker)
Cc1ccc2nc(-c3ccc4c(c3)NC(=O)CO4)cn2c1	none (no result: STAT3 inh-1, STAT1 blocker)
Cc1cc(C)nc(Nc2n[nH]c(-c3ccc(C(C)(C)C)cc3)n2)n1	STAT3 inh-1 47 | STAT3 inh-2 inactive | NFkB inh 2 inactive | STAT1 inh STAT3c inactive
O=C(Nc1cccc(O)c1)c1noc2c1CCc1ccccc1-2	STAT3 inh-1 83, C8 TRAIL sens 71, Platelet DG rel 51 | STAT3 inh-2 60 | NFkB inh 2 inactive | STAT1 inh STAT3c inactive
CC[C@@]1(C(=O)OC)N[C@H](CN(C)C(=O)NC(C)C)[C@@H]2C(=O)N(C)C(=O)[C@@H]21	none (no result: STAT3 inh-1, PPC-1+TRAIL kill, Platelet DG rel, STAT1 blocker)
CC1(C(=O)O)CCN1C(=O)c1cccc(C(F)(F)F)c1 (centres undefined)	none (no result: STAT3 inh-1, PPC-1+TRAIL kill, Platelet DG rel, STAT1 blocker)
CC(=O)Nc1cccc(-c2csc(Nc3ccc(Cl)cn3)n2)c1	none
CN(c1cccc(NC(=O)CN(c2ccc(F)cc2)S(C)(=O)=O)c1)S(C)(=O)=O	none
O=C(NCCc1ccccc1)c1ccc([N+](=O)[O-])cc1	STAT3 inh-1 44 | STAT3 inh-2 inactive | NFkB inh 2 inactive | STAT1 inh STAT3c inactive
Cc1ccc2c(c1)N(CC(=O)N1CCCC1)C(=O)c1cccnc1O2	none (no result: STAT3 inh-1, PPC-1+TRAIL kill, STAT1 blocker)
CCCc1n[nH]c2c1/C(=N/O)CC(c1ccccc1)C2 (centres undefined)	STAT3 inh-1 45 | STAT3 inh-2 44 | NFkB inh 2 inactive | STAT1 inh STAT3c inactive
Cc1ccc(C)n1-c1ccc(-c2ccnc(N)n2)cc1	STAT3 inh-1 45 (no result: Platelet DG rel) | STAT3 inh-2 inactive | NFkB inh 2 inactive | STAT1 inh STAT3c inactive
Cn1c(=O)n(C)c2cc(NS(=O)(=O)c3ccc4c(c3)CCCC4)ccc21	STAT3 inh-1 53 | STAT3 inh-2 inactive | NFkB inh 2 inactive | STAT1 inh STAT3c 20
Cc1csc2ncnc(NCCc3ccccn3)c12	STAT3 inh-1 72, STAT1 blocker 35 | STAT3 inh-2 75 | NFkB inh 2 25 | STAT1 inh STAT3c 24
COCCn1c(C)cc(C(=O)COC(=O)c2ccc[nH]c2=O)c1C	STAT3 inh-1 48 | STAT3 inh-2 inactive | NFkB inh 2 inactive | STAT1 inh STAT3c inactive
Cc1ccsc1/C=C/c1ccc2ccccc2n1	STAT3 inh-1 46, C8 TRAIL sens 56 | STAT3 inh-2 46 | NFkB inh 2 20 | STAT1 inh STAT3c inactive
O=C1CCC(c2ccccc2)=NN1	none

Screening results deposited in PubChem BioAssay by several laboratories.
